Each structure is given as a SMILES string. Unmarked numbers belong to inactive results. Records with an inconclusive call do not appear. Calls of active or inactive are those of the source. Unless noted, calls follow the shape of the dose curve; as a rule, active = well fitted curve in either direction with a large enough effect (not every such curve was filed as active); inconclusive = small, poorly fitted or top-dose-only effect, or another doubt; inactive = flat fitted curve, though single readings scatter. Some results are limits rather than exact numbers.

In test [1] the target is Lysosomal acid glucosylceramidase (Homo sapiens) (UniProt P04062). As to the kind of experiment: Glucocerebrosidase-p2 (AID 348; in the data active = potency below about 10 µM; also: potency is read from the fitted curve at half-maximal effect). Particulars: purified GBA, blue fluorogenic substrate, 40 min. Put shortly: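 Compounds titrated from 0.6 nM upwards against 0.2 nM enzyme in pH 5.9 citric acid/KH2PO4, taurocholate, tween-20; blue fluorogenic substrate 80 uM, 40 min room temperature, stopped and read Ex 365/Em 440 for AC50.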

A short description of test [2]: AP1 Signaling Pathway (AID 357). Also: % is scaled to controls: 0 for no effect and ±100 for the full control effect. Particulars: ME-180 AP-1-bla reporter, EGF-induced, beta-lactamase ratio, 5 h; at 7.69 µM (top of the series) unless noted. In short, it runs like this: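 Read-out was the 460nm/530nm emission ratio (excitation 405nm) after CCF4 loading for 2.5 hours at room temperature. Cells carried an AP-1-driven beta-lactamase reporter, were stimulated with EC50 EGF plus compound for 5 hours, and AC50 values came from titrations.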

Test [3] has as its target Cytochrome P450 1A2 (Homo sapiens) (UniProt P05177). The test is described as follows: p450-cyp1a2 (AID 410; calls by dose curve; also: potency is read from the fitted curve at half-maximal effect;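 as to activity change, negative = inhibition: -100% = full effect of reference inhibitor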). The note with it: recombinant CYP1A2, luciferin-ME demethylation, luminescence; series mostly up to 11.4 µM. Put shortly:
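20nM CYP1A2 with 100uM Luciferin-ME (at Km) in 100mM KPO4; compound preincubated 10 min, NADPH regeneration added, 60 min at room temperature. Luciferin quantified by luminescence after detection reagent; normalized to 57 uM furafylline.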

Test [4] can be described thus: NFAT Signaling Pathway (AID 444).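 Also: carbachol stimulus at about its EC50 of 1 µM final; % is scaled to controls: 0 for no effect and ±100 for the full control effect.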 Particulars: Jurkat NFAT-bla M1, carbachol, beta-lactamase ratio, 5 h; at 7.69 µM (top of the series) unless noted. Put shortly: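 Read-out: CCF4 FRET ratio (460 nm/530 nm) after 1 h RT dye loading, used for %activity and AC50 from titration series. Cells: Jurkat NFAT-β-lactamase/M1 line, treated with compound plus 1 uM carbachol for 5 h, 37 °C.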

Test [5] in a line: Stat Signaling Pathway (AID 446).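 Also: ME-180 cervical cancer cells given 40 pM IL-6 alongside compound; SIE-controlled beta-lactamase reporter measured as 460/530 nm FRET emission ratio; % is scaled to controls: 0 for no effect and ±100 for the full control effect.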 Particulars: ME-180 (cervical carcinoma) SIE beta-lactamase reporter, IL-6 stimulated, 5 h; at 7.69 µM (top of the series) unless noted. In short, it runs like this:
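ME-180 SIE-bla cells; overnight plating; cpd + IL-6 40 pM, 5 h, 37 C; LiveBLAzer 2.5 h RT; 460/530 nm emission ratio. Normalized to 300 pM IL-6 and 125 nM JAK inhibitor controls.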

The target in test [6] is Glucocorticoid receptor (Homo sapiens) (UniProt P04150). The test is described as follows: GR-GFP Redistribution (AID 450;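 active = compounds whose dose series gives a full or clear partial fitted curve of increased nuclear translocation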; also: potency is read from the fitted curve at half-maximal effect). Particulars: U2OS GR-GFP nuclear translocation, laser cytometry, 2 h.
The target is the same in test [7]. As to the kind of experiment: GR-EFC Redistribution (AID 451; calls by dose curve; also: potency is read from the fitted curve at half-maximal effect). Particulars: CHO-K1 GR-EFC translocation, beta-gal luminescence, 2 h. In short, it runs like this:
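Translocation of GR-ED fusion to nuclear EA restores b-gal, read by luminescence after 1 h room-temperature detection. Engineered CHO-K1 biosensor cells, 1,000/well, exposed 2 h at 37 C to titrations up to 46 uM final.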

Test [8] addresses Mitogen-activated protein kinase 10 (Mus musculus) (UniProt Q61831). The test is described as follows: JNK3 AlphaScreen Assay (AID 530).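 Also: kinase came from lysate of stimulated human HepG2 cells; signal reports phosphorylation of biotinylated GST-cJun 1-79 at Ser73 with 10 µM ATP; % is scaled to controls: 0 for no effect and ±100 for the full control effect.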 Particulars: JNK3 lysate, c-Jun phosphorylation; series mostly up to 11.4 µM. Put shortly: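 Compound titrations were preincubated 15 minutes at room temperature with substrate, antibody and pre-activated JNK3-containing HepG2 lysate. Reactions were started with 10 uM ATP and stopped with EDTA-containing bead buffer for AlphaScreen detection.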
A general note: In Alpha technology, singlet oxygen from a donor bead excites a nearby acceptor bead.

In test [9] the target is 3',5'-cyclic-AMP phosphodiesterase 4B (Homo sapiens) (UniProt Q07343). As to the kind of experiment: qHTS Assay for Inhibitors of PDE-IV (AID 607; active = well fitted activation curve with a large enough effect in the main read-out, with a control signal flat, not every such curve was filed as active; also: % of control where 0% means no effect). Particulars: HEK293 ACTOne CNG channel cells, membrane potential fluorescence; series mostly up to 22.9 µM. In short, it runs like this: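 ACTOne HEK293 cells carry a modified cAMP-gated CNG channel and express endogenous PDE4; plated 1000 cells/well, compounds up to 22.9 uM final. Membrane-potential dye fluorescence (ex 535/em 590) was read; parental cells received 10 uM forskolin + 100 uM RO 20-1724.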
(In general: In qHTS, concentration-response curves come from the screen itself.)

Chain of 3',5'-cyclic-AMP phosphodiesterase 4B (Homo sapiens) (Q07343 whole entry, looked up): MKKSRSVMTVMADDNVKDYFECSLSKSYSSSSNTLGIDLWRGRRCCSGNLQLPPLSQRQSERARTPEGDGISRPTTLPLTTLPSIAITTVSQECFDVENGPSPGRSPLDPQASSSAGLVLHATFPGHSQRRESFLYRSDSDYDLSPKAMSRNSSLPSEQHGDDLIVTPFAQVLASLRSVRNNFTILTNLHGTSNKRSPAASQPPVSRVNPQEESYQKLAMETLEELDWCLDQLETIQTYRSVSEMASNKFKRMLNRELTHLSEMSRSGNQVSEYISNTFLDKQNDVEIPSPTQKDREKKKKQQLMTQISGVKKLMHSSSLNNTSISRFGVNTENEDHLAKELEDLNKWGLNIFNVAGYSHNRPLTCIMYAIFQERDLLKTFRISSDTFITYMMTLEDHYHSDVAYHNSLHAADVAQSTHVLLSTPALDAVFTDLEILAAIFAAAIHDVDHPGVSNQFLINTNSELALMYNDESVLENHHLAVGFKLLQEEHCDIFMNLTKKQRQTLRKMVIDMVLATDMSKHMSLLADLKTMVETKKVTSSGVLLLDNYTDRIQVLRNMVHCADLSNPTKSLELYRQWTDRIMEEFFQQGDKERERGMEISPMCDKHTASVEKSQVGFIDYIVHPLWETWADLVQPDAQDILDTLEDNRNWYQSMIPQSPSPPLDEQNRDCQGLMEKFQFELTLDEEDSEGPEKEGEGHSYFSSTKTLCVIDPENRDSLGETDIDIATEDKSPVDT
Chain of Cytochrome P450 1A2 (Homo sapiens) (P05177 whole entry, looked up): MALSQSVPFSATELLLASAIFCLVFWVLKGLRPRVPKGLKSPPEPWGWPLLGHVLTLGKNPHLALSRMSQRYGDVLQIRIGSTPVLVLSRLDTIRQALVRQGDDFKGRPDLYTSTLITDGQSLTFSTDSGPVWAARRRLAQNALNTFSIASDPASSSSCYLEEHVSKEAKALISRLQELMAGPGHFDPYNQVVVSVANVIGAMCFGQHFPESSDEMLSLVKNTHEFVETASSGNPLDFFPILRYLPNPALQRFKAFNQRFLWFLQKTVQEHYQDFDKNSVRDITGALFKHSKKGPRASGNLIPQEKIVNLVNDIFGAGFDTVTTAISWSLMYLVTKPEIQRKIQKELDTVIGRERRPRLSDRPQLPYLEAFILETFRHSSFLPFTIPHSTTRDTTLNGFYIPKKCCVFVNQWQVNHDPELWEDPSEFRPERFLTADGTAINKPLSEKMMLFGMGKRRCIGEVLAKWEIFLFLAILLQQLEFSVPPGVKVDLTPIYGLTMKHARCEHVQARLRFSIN
Chain of Glucocorticoid receptor (Homo sapiens) (P04150 whole entry, looked up): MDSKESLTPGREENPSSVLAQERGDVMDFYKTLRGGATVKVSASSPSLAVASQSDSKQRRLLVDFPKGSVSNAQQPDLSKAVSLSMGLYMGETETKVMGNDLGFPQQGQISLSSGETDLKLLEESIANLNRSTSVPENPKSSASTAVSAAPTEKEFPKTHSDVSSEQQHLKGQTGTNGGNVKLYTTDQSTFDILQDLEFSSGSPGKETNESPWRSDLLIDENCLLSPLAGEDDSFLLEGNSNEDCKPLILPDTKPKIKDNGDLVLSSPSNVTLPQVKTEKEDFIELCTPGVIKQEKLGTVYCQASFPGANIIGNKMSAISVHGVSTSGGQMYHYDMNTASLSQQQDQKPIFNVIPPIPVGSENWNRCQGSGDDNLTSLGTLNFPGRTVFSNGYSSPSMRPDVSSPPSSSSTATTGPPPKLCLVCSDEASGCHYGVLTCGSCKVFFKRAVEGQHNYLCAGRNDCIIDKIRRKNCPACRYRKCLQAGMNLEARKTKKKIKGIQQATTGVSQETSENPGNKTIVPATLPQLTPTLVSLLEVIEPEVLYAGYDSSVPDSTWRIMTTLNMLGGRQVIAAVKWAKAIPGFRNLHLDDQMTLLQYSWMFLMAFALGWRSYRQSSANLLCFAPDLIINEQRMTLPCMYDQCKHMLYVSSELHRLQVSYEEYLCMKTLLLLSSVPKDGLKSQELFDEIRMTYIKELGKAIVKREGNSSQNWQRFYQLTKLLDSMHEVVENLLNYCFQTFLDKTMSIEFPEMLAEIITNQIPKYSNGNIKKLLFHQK
Chain of Lysosomal acid glucosylceramidase (Homo sapiens) (P04062 whole entry, looked up): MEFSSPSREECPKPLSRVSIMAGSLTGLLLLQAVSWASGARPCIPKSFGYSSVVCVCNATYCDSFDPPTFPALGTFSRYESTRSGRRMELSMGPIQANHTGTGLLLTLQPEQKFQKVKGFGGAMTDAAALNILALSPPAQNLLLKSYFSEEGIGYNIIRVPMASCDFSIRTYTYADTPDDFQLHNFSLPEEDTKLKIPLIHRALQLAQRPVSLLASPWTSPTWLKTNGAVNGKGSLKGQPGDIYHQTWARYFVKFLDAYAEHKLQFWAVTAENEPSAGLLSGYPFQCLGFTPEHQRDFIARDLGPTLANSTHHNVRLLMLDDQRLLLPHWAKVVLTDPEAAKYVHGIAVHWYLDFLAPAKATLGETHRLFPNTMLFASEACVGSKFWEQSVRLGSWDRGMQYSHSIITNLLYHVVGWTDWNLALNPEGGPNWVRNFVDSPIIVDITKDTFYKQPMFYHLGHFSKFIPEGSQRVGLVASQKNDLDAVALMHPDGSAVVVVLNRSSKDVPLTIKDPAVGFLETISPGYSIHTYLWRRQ

In the case of `Cc1cccc2c1Oc1ccccc1[C@@H]2NC(=O)c1ccc([N+](=O)[O-])cc1`, the Potency was greater than 11.4 µM in test [1], 1 µM (active) in test [3], greater than 46 µM in [6] and greater than 9.22 µM in test [7]. In addition, the activity change, negative = inhibition was 0.106% in [2] and -2.92% in test [4]. In addition, the activity, negative = inhibition in test [5] was -4.56%. Besides, the Potency result in test [8] and in test [9] was “inactive” in each case.
For `C[N+](C)(C)[C@H](Cc1c[nH]c(=S)[nH]1)C(=O)O`, the Potency in test [1] is greater than 11.4 µM; in [6], greater than 46 µM; in test [7], greater than 9.22 µM. In addition, the activity change, negative = inhibition was 4.67% in test [2] and -2.8% in test [4]. Moreover, the Potency entry in test [3], in [8] and in test [9] was “inactive” throughout. For the same molecule, the activity, negative = inhibition in test [5] was 9.57%.
Take `Cc1cc(C)nc(SCCc2cccc[n+]2C)n1`: the Potency in [1] was greater than 11.4 µM; in [6], greater than 46 µM; in test [7] it was greater than 9.22 µM. Besides, the activity change, negative = inhibition was -4.14% in test [2], -18.6% [at 2.29 µM] in test [3] and -24.4% in [4]. Further, the activity, negative = inhibition in test [5] was 6.72%. For the same molecule, the Potency entry in [8] and in test [9] was “inactive” each time.
Turning to `COc1ccc(/C=N\NC(=O)O)cc1`, the Potency was greater than 11.4 µM in test [1], 0.501 µM (active) in test [3], greater than 46 µM in test [6] and greater than 9.22 µM in [7]. Also, the activity change, negative = inhibition in test [2] is 7.79%; in [4], 19.9%. Moreover, the activity, negative = inhibition in test [5] was 7.25%. For the same molecule, the Potency result in test [8] and in test [9] was “inactive” each time.
As for `Oc1c(Cl)cc(CN(Cc2cc(Cl)c(O)c(Cl)c2)C2CCCCC2)cc1Cl`, the Potency in test [1] is greater than 11.4 µM; in test [6], greater than 46 µM; in test [7] it was greater than 9.22 µM. Besides, the activity change, negative = inhibition is 4.05% in [2], 11.3% [at 2.29 µM] in test [3] and 1.82% in test [4]. Besides, the activity, negative = inhibition in [5] is -25.8%. Further, the Potency result in [8] and in test [9] was “inactive” each time.
`NS(=O)(=O)c1ccc(N=Nc2c(O)c(C(=O)O)cc3ccccc23)cc1`: the Potency in test [1] is greater than 11.4 µM; in [6] it was greater than 46 µM; in test [7], greater than 9.22 µM. The figures for the activity change, negative = inhibition in [2] and in [4] were 1.12% and 3.68%, respectively. For the same molecule, the Potency entry in test [3], in test [8] and in [9] was “inactive” in each case. Also, in test [5], the activity, negative = inhibition is 5.99%.
For `O=C(O)[C@@H]1[C@@H]2C[C@@H]3[C@@H](OC(=O)[C@@H]31)[C@H]2Br`, the figures for the Potency in test [1], in [6] and in test [7] were greater than 11.4 µM, greater than 46 µM and greater than 9.22 µM, respectively. The activity change, negative = inhibition was 4.57% in test [2] and -26.7% in test [4]. Besides, the Potency entry in test [3], in [8] and in test [9] was “inactive” each time. In test [5], the activity, negative = inhibition is 5.86%.
In the case of `O=C(O)c1ccc(C(=O)c2ccccc2)c(C(=O)O)c1`, the Potency in [1] was greater than 11.4 µM; in test [6] it was greater than 46 µM; in [7], greater than 9.22 µM. In addition, the results for the activity change, negative = inhibition in [2], in test [3] and in test [4] were 21.3%, 3.1% [at 2.29 µM] and 2.06%, respectively. Moreover, the activity, negative = inhibition in [5] was 5.54%. For the same molecule, the Potency entry in test [8] and in test [9] was “inactive” throughout.
In the case of `c1cc2c(cc1C(N1CCNCC1)N1CCNCC1)OCO2`, the Potency is greater than 11.4 µM in test [1], greater than 46 µM in [6] and greater than 9.22 µM in test [7]. Further, the activity change, negative = inhibition was 1.84% in [2], -3% [at 2.29 µM] in [3] and 8.42% in test [4]. In addition, the activity, negative = inhibition in test [5] was -2.48%. Moreover, the Potency result in test [8] and in test [9] was “inactive” in each case.
For `C[C@@H](CNC(N)=O)NC(N)=O`, the Potency was greater than 11.4 µM in test [1], greater than 46 µM in test [6] and greater than 9.22 µM in [7]. The activity change, negative = inhibition was 4.39% in test [2] and 12.2% in test [4]. In addition, the Potency entry in [3], in [8] and in [9] was “inactive” throughout. Besides, the activity, negative = inhibition in test [5] is 5.82%.
On to `O=C(O)c1ccccc1/C=N\N=C1c2ccccc2-c2ccccc21`, for which the Potency was greater than 11.4 µM in [1], 0.316 µM (active) in test [3], greater than 46 µM in test [6] and greater than 9.22 µM in test [7]. In addition, the activity change, negative = inhibition in [2] is 20.6%; in [4], 7.67%. The activity, negative = inhibition in [5] is -13.9%. The Potency result in test [8] and in test [9] was “inactive” throughout.
`OCCCN=C1CCCCC1`: the Potency in [1] was greater than 11.4 µM; in [6], greater than 46 µM; in [7], greater than 9.22 µM. Moreover, the activity change, negative = inhibition in [2] is 14.4%; in [4], 7.24%. Also, the Potency result in [3], in test [8] and in test [9] was “inactive” throughout. For the same molecule, the activity, negative = inhibition in [5] is -19.6%.
For `O=C(O)CCSC1=NCCN1`, the Potency in test [1] was greater than 11.4 µM; in test [6] it was greater than 46 µM; in test [7], greater than 9.22 µM. For the same molecule, the figures for the activity change, negative = inhibition in test [2] and in test [4] were 1.39% and 4.68%, respectively. Also, the Potency entry in [3], in test [8] and in [9] was “inactive” in each case. In test [5], the activity, negative = inhibition is 6.09%.
`O=C(Nc1ccc2ncccc2c1)Nc1ccc2ncccc2c1`: the Potency was greater than 11.4 µM in test [1], greater than 46 µM in test [6] and greater than 9.22 µM in test [7]. Besides, the activity change, negative = inhibition in [2] was -16.2%; in [3] it was -28.5% [at 2.29 µM]; in test [4] it was 21.4%. Besides, the activity, negative = inhibition in test [5] was -14.3%. In addition, the Potency result in test [8] and in test [9] was “inactive” each time.
Regarding `Nc1cc(C(=O)O)[nH]c(=O)n1`, the figures for the Potency in [1], in test [6] and in test [7] were greater than 11.4 µM, greater than 46 µM and greater than 9.22 µM, respectively. The activity change, negative = inhibition is 3.6% in [2] and 8.92% in test [4]. In addition, the Potency result in test [3], in [8] and in test [9] was “inactive” throughout. In [5], the activity, negative = inhibition is 13.8%.
In the case of `CCOC(=O)c1c(C)c(C)n2c1NC(=O)C2`, the Potency in [1] was greater than 11.4 µM; in [3], 2 µM (active); in test [6], greater than 46 µM; in [7] it was greater than 9.22 µM. For the same molecule, the activity change, negative = inhibition was 3.42% in test [2] and -19.4% in test [4]. In test [5], the activity, negative = inhibition is -3.92%. Also, the Potency entry in test [8] and in test [9] was “inactive” throughout.

These data come from PubChem BioAssay (NCATS).
